Results published in PubChem BioAssay (Tox21).
Records with an inconclusive call do not appear. Entries that show only a call come without a potency. Active and inactive are the calls of the source. Unless noted, calls come from the whole dose curve; as a rule, active = well fitted curve in the direction sought with a large enough effect in the repeat runs; inconclusive = weak or mixed curves; inactive = no such curve, though single readings can be large; an effect the other way counts as inactive or inconclusive.

How the values were obtained:
[1] = qHTS assay to identify small molecule agonists of the vitamin D receptor (VDR) signaling pathway - cell viability counter screen (AID 743224); note: nearly all actives have a fitted effect of over 50% in size; note: potency is the fitted concentration of half-maximal effect
How it was run: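 Cells: VDR-bla, 2,000/well, settled 4 h. Treatment: compounds in DMSO, 16 h, 37C/5% CO2. Readout: CellTiter-Glo luminescence after 30 min RT.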

[2] = qHTS assay to identify small molecule antagonists of the vitamin D receptor (VDR) signaling pathway - cell viability counter screen (AID 743225); note: nearly all actives have a fitted effect of over 50% in size
How it was run: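 HEK293T VDR-bla; cpd + 1a,25-(OH)2D3 3 nM final, 16 h 37C/5% CO2; B/G FRET substrate 2 h RT; then CellTiter-Glo 30 min RT, luminescence.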

[3] = qHTS assay to identify small molecule agonists of the NFkB signaling pathway (AID 1159509; active = well fitted curve in the direction sought with a large enough effect in the signal ratio in the repeat runs, not every such curve was filed as active; the % refers to the signal ratio; note: series mostly up to about 61 µM)
How it was run: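 Beta-lactamase reporter assay run in quantitative high-throughput format on an NF-kB-responsive ME-180 line, with 5 hr compound treatment and a FRET-based blue/green fluorescence readout.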

[4] = qHTS assay to identify small molecule agonists of the NFkB signaling pathway - cell viability counter screen (AID 1159515; calls by dose curve; note: series mostly up to about 61 µM; nearly all actives have a fitted effect of over 55% in size)
How it was run: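 Cells are seeded (2,000 NFkB-bla ME-180 per well), rested overnight, and dosed with DMSO-dissolved compounds for 5 hr at 37 C. Viability is then read by CellTiter-Glo luminescence after 30 min at room temperature.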

[5] = qHTS assay to identify small molecule agonists of the endoplasmic reticulum stress response signaling pathway (AID 1159516; active = well fitted activation curve with a large enough effect in the signal ratio in the repeat runs, not every such curve was filed as active; the % refers to the signal ratio)
How it was run: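 Cells are seeded at 1,500 per well and incubated overnight. Compounds in DMSO are added for 5 hr at 37 C, then beta-lactamase FRET substrate for 2 hr at room temperature, and fluorescence at 460 and 530 nm is measured.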

[6] = biological target: Nuclear receptor ROR-gamma (Homo sapiens) (UniProt P51449); test: qHTS assay to identify small molecule antagonists of the retinoid-related orphan receptor gamma (ROR-gamma) signaling pathway (AID 1159521;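 note: CHO cells with doxycycline inducible ROR-gamma driving an RORE luciferase reporter; top concentration of the series differs between compounds; nearly all actives have a fitted effect of over 50% in size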)
How it was run: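 Cells were plated, rested 4 h at 37 C, exposed to compounds for 2 h, then given 1 uM final doxycycline hyclate to induce RORγ expression. After 16 h, ONE-Glo luminescence from the ROR response element reporter was measured.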

[7] = qHTS assay to identify small molecule agonists of the AP-1 signaling pathway - cell viability counter screen (AID 1159525; calls by dose curve; note: nearly all actives have a fitted effect of over 55% in size)
How it was run: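 Each titration point was normalised to DMSO and tetra n-octyl ammonium bromide controls. The read was Cell Titer Glo luminescence after 30 min at RT, following 5 h compound exposure of ME-180 AP-1-bla cells at 37 °C.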

[8] = qHTS assay to identify small molecule agonists of the AP-1 signaling pathway (AID 1159526; calls by dose curve)
[9] = qHTS assay to identify small molecule agonists of the RXR signaling pathway - cell viability counter screen (AID 1159529);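 note: HEK 293T cells carrying an RXR-alpha UAS beta-lactamase reporter; series mostly up to about 77 µM; nearly all actives have a fitted effect of over 50% in size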
How it was run: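 Steps: seed RXR-alpha-UAS-bla HEK 293T cells in assay medium containing 2% charcoal-stripped FBS; incubate 5 hr; add compounds in DMSO; incubate 16 hr at 37 C; after the bla read, add CellTiter-Glo and read luminescence at 30 min.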

[10] = qHTS assay to identify small molecule antagonists of the retinoid acid receptor (RAR) signaling pathway - cell viability counter screen (AID 1159551); note: nearly all actives have a fitted effect of over 35% in size
How it was run: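 Cells (C3RL4) are plated, incubated overnight, dosed with compound in DMSO, then given retinol at 1 uM final. After 6 h at 37 C, CellTiter-Glo is added and luminescence read following 30 min at room temperature.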

[11] = qHTS assay to identify small molecule antagonists of the retinoic acid receptor (RAR) signaling pathway (AID 1159552; note: nearly all actives have a fitted effect of over 50% in size; note: potency is the fitted concentration of half-maximal effect)
How it was run: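 Retinol at 1 uM final stimulated RARE-luciferase expression in C3RL4 cells exposed to test compounds for 6 hr at 37 C. Reduced luminescence, read 30 min after detection reagent, indicated pathway antagonism.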

[12] = qHTS assay to identify small molecule antagonists of the retinoid-related orphan receptor gamma (ROR-gamma) signaling pathway - cell viability counter screen (AID 1159520); note: nearly all actives have a fitted effect of over 50% in size
How it was run: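 Tet-on ROR gamma CHO cells (1,000/well) were plated 4 hr, given compounds in DMSO for 2 hr at 37 C, then induced with 1 uM final doxycycline for 16 hr. Viability was read as ATP by CellTiter-Glo luminescence after 30 min.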

[13] = qHTS assay to identify small molecule agonists of the retinoic acid receptor (RAR) signaling pathway (AID 1159553); note: potency is the fitted concentration of half-maximal effect
How it was run: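 Seed C3RL4 reporter cells at 1,000 per well and incubate overnight at 37 C. Add compounds in DMSO, incubate 6 hr. Add luciferase reagent, wait 30 min at room temperature, read luminescence.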

[14] = biological target: Retinoic acid receptor RXR-alpha (Homo sapiens) (UniProt P19793); test: qHTS assay to identify small molecule agonists of the RXR signaling pathway (AID 1159527; calls by dose curve; note: nearly all actives have a fitted effect of over 35% in size)
How it was run: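 Cells plated at 2,000/well, rested 5 hr at 37 C, pin-dosed with DMSO compound solutions, incubated 16 hr, then loaded with B/G FRET substrate for 2 hr at RT before dual-emission fluorescence reading.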

[15] = qHTS assay to identify small molecule antagonists of the estrogen related receptor (ERR) signaling pathway (AID 1224819; note: nearly all actives have a fitted effect of over 50% in size; note: potency is the fitted concentration of half-maximal effect)
How it was run: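 qHTS in ERR cells, 2,000/well, 1536 format. Cpd (DMSO) added after 6 h settle, 18 h 37 C. One-Glo luminescence, 30 min RT.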

[16] = qHTS assay to identify small molecule agonists of the estrogen related receptor (ERR) signaling pathway (AID 1224820)
How it was run: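 Following a 6 h settling period, 2,000 ERR cells per well receive DMSO-dissolved compounds by pin tool and incubate 18 h at 37 C; agonist activity is scored from One-Glo luminescence read 30 min post-addition.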

[17] = test system: estrogen-related receptor alpha (ERRalpha) with PGC-1alpha coactivator, human; test: qHTS assay to identify small molecule antagonists of the estrogen related receptor signaling pathway with the pleiotropic PPARgamma coactivator (PGC) (AID 1224821; calls by dose curve; note: nearly all actives have a fitted effect of over 50% in size; note: potency is the fitted concentration of half-maximal effect)
How it was run: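 Screening used NTP's PGC/ERR cells, dosed via pin tool with compound in DMSO alongside positive and negative controls. After 18 h at 37 C, One-Glo reagent sat 30 min at room temperature before luminescence detection.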

[18] = qHTS assay to identify small molecule antagonists of the estrogen related receptor (ERR) signaling pathway - cell viability counter screen (AID 1224818);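 note: series mostly up to about 46 µM; viability measured after 17.5 h of compound exposure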
How it was run: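 ERR cells, 2,000/well; 6 h settle at 37 C/5% CO2; compound pin transfer (DMSO); 17.5 h at 37 C; CellTiter-Fluor, 30 min, fluorescence read.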

Sequence of Retinoic acid receptor RXR-alpha (Homo sapiens) (P19793 whole entry, looked up): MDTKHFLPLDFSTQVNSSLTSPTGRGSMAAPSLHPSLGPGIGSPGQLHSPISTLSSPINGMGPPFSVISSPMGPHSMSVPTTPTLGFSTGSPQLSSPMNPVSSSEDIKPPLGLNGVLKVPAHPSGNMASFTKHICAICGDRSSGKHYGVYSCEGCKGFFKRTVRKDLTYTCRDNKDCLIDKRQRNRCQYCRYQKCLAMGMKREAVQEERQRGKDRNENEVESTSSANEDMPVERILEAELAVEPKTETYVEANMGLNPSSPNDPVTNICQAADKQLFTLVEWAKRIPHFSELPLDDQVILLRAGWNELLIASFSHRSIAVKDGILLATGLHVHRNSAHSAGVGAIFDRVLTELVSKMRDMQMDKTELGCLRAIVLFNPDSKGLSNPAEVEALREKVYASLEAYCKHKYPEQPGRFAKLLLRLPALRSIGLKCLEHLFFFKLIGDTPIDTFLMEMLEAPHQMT

O=C(c1ccc(O)cc1)c1ccc(Cl)cc1
Potency [1]: inactive
Potency [2]: inactive
outcome [3]: inactive
outcome [4]: inactive
outcome [5]: inactive
Potency [6]: inactive
outcome [7]: inactive
outcome [8]: inactive
Potency [9]: inactive
Potency [10]: inactive
Potency [11]: inactive

Nc1ccc(Cl)cc1[N+](=O)[O-]
Potency [1]: inactive
Potency [2]: inactive
outcome [3]: inactive
outcome [4]: inactive
outcome [5]: inactive
Potency [12]: inactive
outcome [7]: inactive
outcome [8]: inactive
Potency [9]: inactive
Potency [10]: inactive
Potency [13]: inactive

CC1CC(O)CC(C)(C)C1 (configuration not stated)
Potency [1]: inactive
Potency [2]: inactive
outcome [3]: inactive
outcome [4]: inactive
outcome [5]: inactive
Potency [12]: inactive
outcome [8]: inactive
Potency [10]: inactive
Potency [11]: inactive
Potency [13]: inactive

CC(C)(CCl)c1ccccc1
Potency [2]: inactive
outcome [3]: inactive
outcome [4]: inactive
outcome [5]: inactive
Potency [6]: inactive
outcome [7]: inactive
outcome [8]: inactive
Potency [9]: inactive
Potency [10]: inactive
Potency [11]: inactive

COC(=O)[C@@H]1CC2=CC(=O)CC[C@]2(C)[C@@]23O[C@@H]2C[C@@]2(C)[C@@H](CC[C@@]24CCC(=O)O4)[C@H]13
Potency [2]: inactive
outcome [3]: inactive
outcome [4]: inactive
outcome [5]: inactive
Potency [12]: inactive
outcome [7]: inactive
outcome [8]: inactive
Potency [14]: inactive
Potency [10]: inactive
Potency [11]: inactive
Potency [13]: inactive

O=C(O)c1ccccc1NCCc1ccccc1
Potency [1]: inactive
Potency [2]: inactive
outcome [3]: inactive
outcome [4]: inactive
outcome [5]: inactive
Potency [12]: inactive
outcome [8]: inactive
Potency [9]: inactive
Potency [10]: inactive
Potency [13]: 23.7 µM (active)

O=C(O)c1cccc(O)c1
Potency [1]: inactive
Potency [2]: inactive
outcome [3]: inactive
outcome [4]: inactive
outcome [5]: inactive
Potency [12]: inactive
outcome [7]: inactive
outcome [8]: inactive
Potency [9]: inactive
Potency [10]: inactive
Potency [11]: inactive
Potency [13]: inactive

CCC(C)=O
Potency [1]: inactive
Potency [2]: inactive
outcome [3]: inactive
outcome [4]: inactive
outcome [5]: inactive
Potency [12]: inactive
outcome [8]: inactive
Potency [9]: inactive
Potency [10]: inactive
Potency [13]: inactive

COCCOC(=O)C1=C(C)NC(C)=C(C(=O)OC/C=C/c2ccccc2)C1c1cccc([N+](=O)[O-])c1 (configuration not stated)
Potency [1]: inactive
Potency [2]: inactive
outcome [3]: inactive
outcome [4]: inactive
outcome [5]: inactive
outcome [7]: inactive
Potency [9]: inactive
Potency [10]: inactive
Potency [13]: inactive
Potency [15]: 11.9 µM (active)
outcome [16]: inactive
Potency [17]: 17.4 µM (active)

OCCSc1ccccc1
Potency [1]: inactive
Potency [2]: inactive
outcome [3]: inactive
outcome [4]: inactive
outcome [5]: inactive
Potency [12]: inactive
outcome [7]: inactive
outcome [8]: inactive
Potency [10]: inactive

CC(C)C(OC(=O)c1ccccc1)C(C)(C)COC(=O)c1ccccc1 (configuration not stated)
Potency [2]: inactive
outcome [3]: inactive
outcome [4]: inactive
outcome [5]: inactive
Potency [12]: inactive
outcome [7]: inactive
outcome [8]: inactive
Potency [14]: inactive
Potency [10]: inactive
Potency [11]: inactive

CC1(C)C2=CCCC(C)(C)[C@]23CC[C@H]1C3
Potency [1]: inactive
outcome [3]: inactive
outcome [4]: inactive
outcome [5]: inactive
Potency [12]: inactive
outcome [7]: inactive
outcome [8]: inactive
Potency [14]: inactive
Potency [10]: inactive
Potency [11]: inactive
Potency [13]: inactive

C/C=C/C=C/CCCCCCCO
Potency [1]: inactive
Potency [2]: inactive
outcome [3]: inactive
outcome [4]: inactive
outcome [5]: inactive
Potency [12]: inactive
outcome [7]: inactive
outcome [8]: inactive
Potency [9]: inactive
Potency [13]: inactive

Fc1c(F)c(F)c(Br)c(F)c1F
Potency [1]: inactive
Potency [2]: inactive
outcome [3]: inactive
outcome [4]: inactive
outcome [5]: inactive
Potency [12]: inactive
outcome [8]: inactive
Potency [9]: inactive
Potency [10]: inactive
Potency [13]: inactive

CNCCCC1c2ccccc2C=Cc2ccccc21
Potency [1]: 29.8 µM (active)
outcome [3]: inactive
outcome [4]: inactive
outcome [5]: inactive
Potency [12]: inactive
outcome [7]: inactive
outcome [8]: inactive
Potency [10]: inactive
Potency [11]: 23.7 µM (active)
outcome [18]: inactive
Potency [15]: inactive
outcome [16]: inactive
Potency [17]: inactive

CN1CCCN=C1/C=C/c1cccs1
Potency [1]: inactive
Potency [2]: inactive
outcome [3]: inactive
outcome [4]: inactive
outcome [5]: inactive
Potency [12]: inactive
outcome [7]: inactive
outcome [8]: inactive
Potency [14]: inactive
Potency [9]: inactive
Potency [10]: inactive
Potency [13]: inactive

CCOC(=O)C(C)Oc1ccc(Oc2nc3ccc(Cl)cc3o2)cc1 (configuration not stated)
Potency [1]: inactive
Potency [2]: inactive
outcome [3]: inactive
outcome [4]: inactive
outcome [5]: inactive
Potency [12]: inactive
outcome [8]: inactive
Potency [9]: inactive
Potency [10]: inactive

CCN(Cc1cccc(S(=O)(=O)O)c1)c1ccc(C(=C2C=CC(=[N+](CC)Cc3cccc(S(=O)(=O)[O-])c3)C=C2)c2ccccc2)cc1
Potency [1]: inactive
outcome [3]: inactive
outcome [4]: inactive
outcome [5]: inactive
Potency [12]: inactive
Potency [14]: inactive
Potency [9]: inactive
Potency [10]: inactive
Potency [13]: inactive

CN1Cc2cc(C(=O)N3CCC(C4CCNCC4)CC3)ccc2N[C@@H](CC(=O)O)C1=O
Potency [1]: inactive
Potency [2]: inactive
outcome [3]: inactive
outcome [4]: inactive
outcome [5]: inactive
Potency [12]: inactive
outcome [7]: inactive
outcome [8]: inactive
Potency [14]: inactive
Potency [9]: inactive
Potency [10]: inactive

O=[N+]([O-])c1cccc(S(=O)(=O)NCCNS(=O)(=O)c2cccc([N+](=O)[O-])c2)c1
Potency [1]: inactive
Potency [2]: inactive
outcome [3]: inactive
outcome [4]: inactive
outcome [5]: inactive
Potency [12]: inactive
outcome [7]: inactive
outcome [8]: inactive
Potency [14]: inactive
Potency [9]: inactive
Potency [10]: inactive

Cc1ccc(S)cc1
Potency [1]: inactive
Potency [2]: inactive
outcome [3]: inactive
outcome [4]: inactive
outcome [5]: inactive
Potency [6]: inactive
outcome [7]: inactive
outcome [8]: inactive
Potency [9]: inactive
Potency [10]: inactive
